According to ChEMBL document CHEMBL3988442, “University of Dundee, Small-Polar-MMV Screening Library” (2021):
The whole screen tested about 48,000 compounds, of which about 13,000 (27%) showed an effect of 50% or more. This is one part of the list.

The compounds below were run on Wolbachia pipientis (assay: Anti-Wolbachia Cell-Based Screen). Conditions: 5 µM.
Type: functional
Parameters: scale not given: in the data most compounds retested in dose-response had high values

SMILES | Percent Effect
NC(=O)c1cccc(CC2CCN(C(=O)CO)C2)c1 (stereo not given) | -21.34%
OC1(CN2CCOC(Cn3cccn3)C2)CCCCC1 (stereo not given) | 99.61%
CCn1c(C)nnc1SCCNc1nc(C)nc2ncccc12 | -6.645%
CNc1nc2c(c(C(=O)N3CCCC3)n1)CN(Cc1cc(C)no1)CC2 | 97.24%
Cc1nc(-c2c(-c3ccccc3)ncn2[C@H]2C[C@@H](C(=O)O)N(C)C2)co1 | -9.295%
O=C(C1CCS(=O)(=O)CC1)N1CCC(c2ccc(F)cc2)C1 (stereo not given) | -11.81%
CCc1nc(C)c(CNC(=O)CCCN2CCCCC2)s1 | -7.179%
CN(C)c1cccc(C(=O)N2CCCSCC2CN2CCCC2)c1 (stereo not given) | 112.4%
Cc1ccccc1CC1(CO)CCCN(c2ncnc3sccc23)C1 (stereo not given) | 23.07%
Cc1nccn1-c1cc(CNC(=O)C(C)(C)C)ccn1 | 9.207%
CC(C)COC[C@H]1CC[C@H]2[C@H](CCN2C(=O)c2ccncc2F)O1.O=C(O)C(F)(F)F | 108.1%
COCCCNC(=O)CCn1nc(C)c2ccccc21 | 5.056%
Cc1nc(O)cc(CCNc2nc(N(C)C)nc(C)c2C)n1 | 19.28%
CO[C@@H]1CN(c2ccccc2)S(=O)(=O)[C@@]12CCN(CC1CC1)C2 | 88.1%
CC(C)c1ccc(OCCNC(=O)c2ccoc2)cc1 | 6.267%
Cc1cc(CN(C)C2CCCN(c3cccnn3)C2)no1 (stereo not given) | 110.4%
CC(C)CN1C[C@H]2N(c3ncccn3)CCC[C@@]2(C(=O)NCC2CC2)C1 | 98.73%
Cc1ncc(CN(C)C(=O)c2ccc3c(c2O)OC(C)(C)C3)s1 | -9.378%
COc1ncc(Cl)c(NCc2ccc([S+](C)[O-])cc2)n1 (stereo not given) | -2.144%
CN(C)S(=O)(=O)N1CC[C@]2(O)CCN(c3nc4ccccc4s3)C[C@@H]2C1 | 10.05%
Cc1nn(Cc2ccc(C(=O)NCCCN3CCCC3=O)o2)c(C)c1Cl | 113%
CCN(C)C1CCCc2nc(C)sc21 (stereo not given) | -11.76%
CS(=O)(=O)c1ccc(C(=O)NCc2nc3cc(F)ccc3[nH]2)cc1 | 97.05%
Cn1nccc1C(=O)N1CCCN(CCCc2ccccc2)CC1 | -12.37%
Cc1nc(C)c(CNC(=O)NC(c2nnc3n2CCC3)C(C)C)s1 (stereo not given) | -4.122%
COCc1nc(CNc2cccc(-c3ncon3)c2)cs1 | -4.875%
CS(=O)(=O)N[C@@H]1CN(C(=O)c2cc3ccccc3s2)C[C@H]1O | 153.3%

SMILES | Percent Effect
CN(C)Cc1cnc(CC2CCN(CCc3ccccc3)CC2)cn1 | 90.66%
COc1ccc(C2CCCN2S(=O)(=O)c2cc(F)ccc2F)cc1 (stereo not given) | 118.1%
CC(C)c1nsc(N2CCc3sccc3C2)n1 | -3.315%
CN(C)C(=O)N1C[C@@H]2CC[C@H](C1)N(Cc1nnc(-c3ccco3)o1)C2 | 70.33%
COCC1CN(C(=O)Cc2cccc(F)c2)Cc2ccnn2C1.O=C(O)C(F)(F)F (stereo not given) | 13.65%
Cc1ccc(N2CCCC(NCC(=O)NC3CCOCC3)C2)nn1 (stereo not given) | 0.2085%
O=C(c1cc(Cl)c[nH]c1=O)N1C[C@@H]2CC[C@H](C1)N(Cc1ccccc1)C2 | 80.73%
COc1ccccc1[C@@H]1CN(C(=O)c2csc(C)n2)C[C@H]1C(=O)O | -8.955%
O=C(NCc1ccccn1)Nc1ccc2[nH]nnc2c1 | -4.844%
CN(C)c1cc(C(=O)Nc2ccccc2C(=O)NC(C)(C)C)ccn1 | 0.03536%
COC(=O)N1CCCC(NC(=O)NCc2nc(C)cs2)C1 (stereo not given) | -5.295%
CCc1ccc(S(=O)(=O)Nc2cc(C(=O)O)c(F)cc2F)s1 | -4.689%
COCCN(Cc1ccccn1)C(=O)c1ccc(=O)n(C)c1 | 4.944%
COc1cccc2c1ccn2CCNC(=O)C(C)C | 18.92%
NCC(=O)N1CCCC1c1ccc(C(=O)NCc2ccoc2)s1 (stereo not given) | -13.99%
O=C1CCC(=O)N1c1nn(Cc2ccccc2Cl)cc1Cl | 119%
COc1ccc(-c2nc(CN3CC(n4cc(C)cn4)C3)no2)cc1 | 7.343%
CC(C)CS(=O)(=O)Nc1ccc([C@H]2OCC(=O)N[C@@H]2CO)cc1 | -5.323%
COC(=O)c1ccc(/C=C/c2ncc(C(=O)O)s2)cc1 | 5.854%
OCCOc1ccc(NCc2cccc3cn[nH]c23)cn1 | 11.64%
O=C(O)C(F)(F)F.O=C(c1ccco1)N1CCCC2(CN(Cc3ccc(F)cc3)CCO2)C1 (stereo not given) | -3.961%
COC(=O)[C@H](C)NC(=O)Cc1c(C)nc2c(c1C)c(=O)[nH]n2C | -6.613%
Cc1nc(CN(C)C2CCN(Cc3ccc4c(c3)OCCO4)C2)no1 (stereo not given) | -0.871%
Cc1cccc(C(=O)N2CCN(C)CC2)c1NC(=O)c1ccncc1 | -3.532%
Cc1nc(C)c2c(n1)CCN(Cc1nccn1C)CC2.O=C(O)C(F)(F)F | 102.7%
CCOc1ccccc1C(=O)N1CCCC1c1ncc2c(n1)CCNC2.Cl (stereo not given) | 7.885%
Fc1cccc(CN2CCC(c3noc(-c4cnccn4)n3)CC2)c1F | 134.1%

SMILES | Percent Effect
CCCn1nnc2c(sc3nc(N4CCOCC4)c4c(c32)CCC4)c1=O | 106.2%
Fc1cccc(-c2nnn3c2COC(CNc2ncccn2)C3)c1 (stereo not given) | -1.841%
Cc1ccc(CCCC(=O)N(C)CCN2CCOCC2)cc1 | -4.729%
Fc1cccc2ncnc(NCC3(N4CCOCC4)CCSC3)c12 (stereo not given) | -8.869%
Cc1ccc2c(ccn2CCC(=O)NC[C@@H]2CCCN3CCCC[C@H]23)c1 | -8.382%
O=C(O)[C@@H]1OCC(=O)N(Cc2cccc(Cl)c2)[C@@H]1c1ccccc1 | 105.3%
Cc1cccc(CN2CCCC3(Cc4ccccc4CNC3=O)C2)n1 (stereo not given) | 122.4%
Nc1cc(C(=O)N2C[C@H]3CC[C@@H]2CN(Cc2cccnc2)C3)ccn1 | -14.93%
O=C(O)c1ccc(N2CCC(Oc3cccc(F)c3)CC2)nc1 | 7.42%
CC(=O)NCC(=O)N1CCN(Cc2cccnc2)c2ncccc2C1 | -23.25%
O=S(=O)(N1CCC(n2cccc2)CC1)N1CCCC1c1ccco1 (stereo not given) | -32.64%
CC(C(=O)N1CCc2sccc2C1)N1CCC(S(N)(=O)=O)CC1 (stereo not given) | 4.951%
CC(C)CC(NC(=O)c1ccc[nH]1)C(=O)N1CCC(CO)CC1 (stereo not given) | 4.263%
O=C(N[C@@H]1CN(Cc2ccc3cc[nH]c3c2)C[C@H]1O)c1cnccn1 | 102.1%
Cc1ccc(C2CSCCN2C(=O)C2=CCCC2)o1 (stereo not given) | -12.79%
CCS(=O)(=O)N1C[C@@H](C(=O)NC(C)C)[C@@]2(Cc3ccccc3C(=O)N2)C1 | 141.4%
O=C(c1ccc(F)cc1F)N1C[C@@H](O)[C@H](N2CCOCC2)C1 | 7.48%
O=C(NCCNc1ccc(C(F)(F)F)cn1)c1ccoc1 | 28.2%
Cc1noc(C)c1CNc1cccc(C(=O)N(C)c2ccccc2)c1 | 8.742%
CC(Cn1cccn1)NS(=O)(=O)Cc1ccccc1 (stereo not given) | -19.72%
Cn1cnc(S(=O)(=O)NCC2(O)CCOc3ccccc32)c1 (stereo not given) | -16.89%
O=C(NCCn1cccn1)Nc1cc(C(=O)N2CCOCC2)ccc1Cl | -1.545%
COc1cc(CNC(=O)Nc2nnc(C(C)C)s2)ccc1O | 0.367%
CN(C)Cc1nnc(C2CCCN(c3cc(C(F)(F)F)ccn3)C2)n1C (stereo not given) | -6.748%
CC(C(=O)N1CCCN(Cc2cnn(C(C)C)c2)CC1)n1ccnc1 (stereo not given) | 86.84%
Cc1oc(NC(=O)C(C)N2CCN(C(C)(C)CO)CC2)c(C#N)c1C (stereo not given) | -7.519%
O=C(O)C(F)(F)F.O=C(O)C(F)(F)F.c1cnc(N2CCC3(CC2)CC(NCC2CC2)c2ccccc23)nc1 (stereo not given) | 1.529%

SMILES | Percent Effect
CN(C)CCN1CCC2(CCCN(Cc3cccn3C)C2)C1=O.O=C(O)C(F)(F)F.O=C(O)C(F)(F)F (stereo not given) | -29.62%
NC(=O)c1ccnc(N2CCN(Cc3ccc(F)cc3Cl)CC2)c1 | 9.794%
C/C(NC(=O)c1cccs1)=C1\C(=O)C[C@@H]2[C@H]1C2(C)C | 112.6%
Cc1cnc(C(=O)N2CCCN(Cc3cnn(C(C)C)c3)CC2)cn1 | 1.046%
O=C(NCC1CCOCC1)[C@@H]1C[C@@H]2CCN(Cc3ccco3)C[C@H]2O1.O=C(O)C(F)(F)F | -3.417%
CN1CCN(C(=O)c2cncc(CC3CCCN(C)C3)c2)CC1 (stereo not given) | -11.29%
Cc1noc(CNc2c(N3CCCC3)cccc2N2CCCC2)n1 | 12%
Cc1noc(C(C)C)c1C(=O)NCC(c1ccccc1)N(C)C (stereo not given) | 108.3%
O=C(c1ncc(F)cc1F)N1CCC(c2ncc[nH]2)CC1 | 114.8%
Cn1cnnc1-c1cncc(NCc2cccc3c2OC(C)(C)C3)c1 | -16.61%
Cn1cnc2c1C(COCc1cccnc1)N(Cc1nccs1)CC2.O=C(O)C(F)(F)F.O=C(O)C(F)(F)F.O=C(O)C(F)(F)F (stereo not given) | 0.7375%
COc1ccnc(N2CCN(C(=O)c3csc(C)n3)CC2)n1 | -2.798%
CCc1[nH]c2c(CNc3cncc(C(=O)N(C)C)n3)cc(C)cc2c1C | -3.475%
CC(C)c1cnc(CN2CCCC(c3ccn[nH]3)C2)o1 (stereo not given) | -28.34%
Cn1ccnc1COc1ccc(CO)cc1 | 4.503%
CCC(CO)N(Cc1ccsc1)Cc1ccc(-c2ccn[nH]2)s1 (stereo not given) | -9.048%
Cn1ccc(C(=O)N2CCCC(Cc3cccc4ncccc34)C2)n1 (stereo not given) | -23.19%
CC(Cc1cncs1)Nc1ncnc2cccc(F)c12 (stereo not given) | -13.2%
Cc1noc(C2CCC3(CCN(C(=O)c4sccc4C)CC3)O2)n1 (stereo not given) | 105.9%
Cc1ccc(F)c2c1CCCN2Cc1cc(=O)n(C)c(=O)n1C | 107.3%
CCOc1ccc(C(=O)N2CCC(Oc3ccccc3)(C(=O)O)CC2)o1 | -0.9818%
Cc1ccc(-c2cc(C(=O)N(C)Cc3noc4c3CCCC4)[nH]n2)s1 | 126%
CCOCC(=O)N1CCC(C2CCN(Cc3ccc(Cl)cc3)C2)CC1 (stereo not given) | -8.468%
CC(=O)N1CCC(c2cccc(-c3cccc(C(=O)O)c3)n2)CC1 | 150.5%
